These results are taken from PubChem BioAssay (EPA / NIEHS).

Experiment [1] addresses human RAR-related Orphan Receptor beta (RORb), RORB (gene 6096) (UniProt Q92753). The experiment is described as follows: ATG_RORb_TRANS: Attagene TRANS-FACTORIAL HepG2 Assay for human RAR-related Orphan Receptor beta (RORb) (AID 2283010; active = hit-call score of the fitted dose curve at least 0.9, where 1 is the maximum). In a few lines:
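Multiplexed transcription-factor reporter assay: HepG2 cells transiently carrying NR-Gal4/GAL4-UAS constructs, 24 h treatment, mRNA quantified by RT-PCR plus capillary electrophoresis fluorescence; activity scored as induction over DMSO.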

Experiment [2] has as its target human RAR-related Orphan Receptor gamma (RORg), RORC (gene 6097) (UniProt P51449). Description: ATG_RORg_TRANS: Attagene TRANS-FACTORIAL HepG2 Assay for human RAR-related Orphan Receptor gamma (RORg) (AID 2283011; active = hit-call score of the fitted dose curve at least 0.9, where 1 is the maximum). In outline:
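First, HepG2 liver cells were transfected with GAL4-UAS-driven reporter constructs and the RORg-Gal4 fusion. Next, they were treated with chemical for 24 h. Finally, reporter mRNA was quantified by RT-PCR and capillary electrophoresis, with upward activity fitted against DMSO.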

Experiment [3] has as its target Retinoic acid receptor RXR-alpha (Homo sapiens) (UniProt P19793). The experiment is described as follows: ATG_RXRa_TRANS: Attagene TRANS-FACTORIAL HepG2 Assay for human Retinoid X Receptor alpha (RXRa) (AID 2283012; active = hit-call score of the fitted dose curve at least 0.9, where 1 is the maximum). In a few lines: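 Chimeric NR-GAL4 trans-activation in HepG2, 24 h treatment; reporter transcripts quantified by fluorescence on capillary electrophoresis, analysed for upward change from DMSO.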

Experiment [4] addresses human Retinoid X Receptor beta (RXRb), RXRB (gene 6257) (UniProt P28702). Description: ATG_RXRb_TRANS: Attagene TRANS-FACTORIAL HepG2 Assay for human Retinoid X Receptor beta (RXRb) (AID 2283013; active = hit-call score of the fitted dose curve at least 0.9, where 1 is the maximum). In a few lines: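 After a 24 h incubation with test chemical, transfected HepG2 cells carrying NR-Gal4 fusions and GAL4-UAS reporter transcription units yield RNA whose reporter cDNA is FAM-labelled, HpaI-cut and sized by capillary electrophoresis; increases over DMSO are scored.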

The target in experiment [5] is human Thyroid Receptor alpha (THRa1), THRA (gene 7067) (UniProt P10827). The experiment is described as follows: ATG_THRa1_TRANS: Attagene TRANS-FACTORIAL HepG2 Assay for human Thyroid Receptor alpha (THRa1) (AID 2283014; active = hit-call score of the fitted dose curve at least 0.9, where 1 is the maximum). In outline:
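Reporter transcript induction, read by capillary electrophoresis of 6-FAM-labelled RT-PCR products, reflects activity of a transfected THRa1-Gal4 fusion in HepG2 liver cells. Cells were dosed for 24 h; activity was fitted in the positive direction against DMSO.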

Read-out in experiment [6]: E-selectin (Homo sapiens) (UniProt P16581)
The experiment is described as follows: BSK_3C_Eselectin: BioMAP Diversity Plus: 3C Assay for Eselectin Biomarker Activity (AID 2283015).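 For outcome: cell surface E-selectin protein quantified by ELISA 24 h after dosing.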 Conditions: primary human endothelial cells (HUVEC); actives raise or lower the signal. In outline:
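ELISA read-out of E-selectin on endothelial monolayers after 24 h chemical treatment. Human umbilical vein primary cells served as the system, with DMSO defining baseline activity for bidirectional fitting.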

Read-out in experiment [7]: Interleukin-1 alpha (IL1a), IL1A (gene 3552)
The experiment is described as follows: BSK_BE3C_IL1a: BioMAP Diversity Plus: BE3C Assay for Interleukin-1 alpha (IL1a) Biomarker Activity (AID 2283016). Particulars: primary human bronchial epithelial cells; actives raise or lower the signal. In a few lines:
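Measured in human lung primary bronchial epithelial cells: IL-1a by ELISA at 24 h after dosing, with bidirectional fitting against DMSO.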

Read-out in experiment [8]: Monocyte Chemoattractant Protein-1 (MCP1), CCL2 (gene 6347)
The experiment is described as follows: BSK_3C_MCP1: BioMAP Diversity Plus: 3C Assay for Monocyte Chemoattractant Protein-1 (MCP1) Biomarker Activity (AID 2283017). Particulars: primary human endothelial cells (HUVEC); actives raise or lower the signal. In a few lines:
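ELISA read-out of MCP-1 from human umbilical vein endothelial cell cultures harvested 24 h post-dosing. Gain or loss of signal was fitted relative to DMSO.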

Read-out in experiment [9]: Monocyte Chemoattractant Protein-1 (MCP1), CCL2 (gene 6347)
The experiment is described as follows: BSK_4H_MCP1: BioMAP Diversity Plus: 4H Assay for Monocyte Chemoattractant Protein-1 (MCP1) Biomarker Activity (AID 2283018). Particulars: primary human endothelial cells (HUVEC); actives raise or lower the signal. In a few lines: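 Primary human umbilical vein endothelium is exposed to chemical for 24 h before MCP-1 is assayed by ELISA. Concentration-response fitted bidirectionally relative to DMSO.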

Read-out in experiment [10]: Human Leukocyte Antigen - DR isotype (HLADR), HLA-DRA (gene 3122)
The experiment is described as follows: BSK_3C_HLADR: BioMAP Diversity Plus: 3C Assay for Human Leukocyte Antigen - DR isotype (HLADR) Biomarker Activity (AID 2283019). Particulars: primary human endothelial cells (HUVEC); actives raise or lower the signal. In a few lines: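 ELISA readout of surface HLA-DR on human umbilical vein endothelium, taken 24 h after chemical treatment. Gain- and loss-of-signal were both fitted relative to DMSO.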

Read-out in experiment [11]: Interleukin-8 (IL8), CXCL8 (gene 3576)
Description: BSK_3C_IL8: BioMAP Diversity Plus: 3C Assay for Interleukin-8 (IL8) Biomarker Activity (AID 2283020). Conditions: primary human endothelial cells (HUVEC); actives raise or lower the signal. In outline:
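Using DMSO-treated wells as the baseline, bidirectional curve fitting was applied to ELISA-measured IL-8 from human umbilical vein endothelial cultures sampled 24 h after compound addition.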

Read-out in experiment [12]: Monokine induced gamma interferon (MIG), CXCL9 (gene 4283)
Description: BSK_3C_MIG: BioMAP Diversity Plus: 3C Assay for Monokine induced gamma interferon (MIG) Biomarker Activity (AID 2283021).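 For AC50: MIG protein level measured by immunoassay in the treated endothelial cultures.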 Conditions: primary human endothelial cells (HUVEC); actives raise or lower the signal. In outline: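 ELISA-measured MIG in dosed HUVEC 3C cultures at 24 h, analysed by bidirectional fitting with DMSO defining baseline activity.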

Experiment [13] has as its target human Vitamin D Receptor (VDR), VDR (gene 7421) (UniProt P11473). Description: ATG_VDR_TRANS: Attagene TRANS-FACTORIAL HepG2 Assay for human Vitamin D Receptor (VDR) (AID 2283022; active = hit-call score of the fitted dose curve at least 0.9, where 1 is the maximum). In outline: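 Steps: transfect HepG2 with GAL4-UAS-driven reporter constructs; dose compounds 24 h; isolate RNA, reverse-transcribe, PCR-amplify with 6-FAM-labelled primer extension and HpaI digestion; quantify fragments by capillary electrophoresis relative to DMSO.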

Experiment [14] is described as follows: BSK_3C_SRB: Viability Assessment in the BioMAP Diversity Plus: 3C Assay (AID 2283023).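 Note: fitted both ways against DMSO so a hit may be signal rise or drop.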 Conditions: primary human endothelial cells (HUVEC). In a few lines: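 Absorbance at 560 nm of sulforhodamine B-stained (0.1%) total protein served as a cytotoxicity readout in human umbilical vein endothelial cells, 24 h after chemical treatment. Signal was fitted bidirectionally relative to DMSO.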

Read-out in experiment [15]: Matrix Metallopeptidase 1 (MMP1), MMP1 (gene 4312)
Description: BSK_BE3C_MMP1: BioMAP Diversity Plus: BE3C Assay for Matrix Metallopeptidase 1 (MMP1) Biomarker Activity (AID 2283024). Conditions: primary human bronchial epithelial cells; actives raise or lower the signal. In outline: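 In this multiplexed primary-cell system, human bronchial epithelium received chemicals for 24 h before an ELISA for MMP1. Values reflect bidirectional fits normalised to the DMSO baseline.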

Read-out in experiment [16]: Pselectin, SELP (gene 6403)
The experiment is described as follows: BSK_4H_Pselectin: BioMAP Diversity Plus: 4H Assay for Pselectin Biomarker Activity (AID 2283026). Conditions: primary human endothelial cells (HUVEC); actives raise or lower the signal. In a few lines: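 Bidirectional fits against DMSO gave the endpoint. Cells: primary human umbilical vein endothelium, chemical-treated for 24 h before ELISA detection of P-selectin.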

The nature of experiment [17]: BSK_4H_SRB: Viability Assessment in the BioMAP Diversity Plus: 4H Assay (AID 2283027).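 For AC50: curves fitted both ways versus DMSO so AC50 may be loss or gain.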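 Note: cells exposed to compound for 24 h before staining.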 Particulars: primary human endothelial cells (HUVEC). In a few lines:
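Cytotoxicity readout: sulforhodamine B (0.1%) staining of total protein after 10% TCA fixation, measured at 560 nm in human umbilical vein endothelium at 24 h. DMSO set the baseline; fitting was bidirectional.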

Read-out in experiment [18]: Thrombomodulin, THBD (gene 7056)
The experiment is described as follows: BSK_3C_Thrombomodulin: BioMAP Diversity Plus: 3C Assay for Thrombomodulin Biomarker Activity (AID 2283029). Conditions: primary human endothelial cells (HUVEC); actives raise or lower the signal. In outline: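 In a multiplexed primary-cell system, human umbilical vein endothelium received chemical and was assayed 24 h later for thrombomodulin by ELISA. Parallel cultures were SRB-stained (0.1% SRB after 10% TCA fixation, read at 560 nm) to flag cytotoxicity.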

The nature of experiment [19]: BSK_3C_Vis: BioMAP Diversity Plus: 3C Assay for Morphology Visualization (AID 2283025).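 Note: light microscopy image of cell morphology used as background control; fitted both ways so gain or loss versus DMSO counts.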 Conditions: primary human endothelial cells (HUVEC). In a few lines:
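Light-microscopy morphology readout, 24 h exposure, human primary umbilical vein endothelium; analysed relative to DMSO with bidirectional fitting.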

A short description of experiment [20]: BSK_BE3C_SRB: Viability Assessment in the BioMAP Diversity Plus: BE3C Assay (AID 2283028).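 For AC50: fitted both ways so AC50 may mark signal gain or loss versus DMSO.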 Conditions: primary human bronchial epithelial cells. In outline: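 Cells (human bronchial epithelial, primary) are treated with chemicals, and after 24 h the parallel cultures are fixed in 10% TCA. These are then stained with 0.1% SRB and read at 560 nm. Gain or loss of signal is fitted relative to DMSO.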

“And” between values parts separate entries of the source, which are not always exact repeats. Equal values may be shown once. Records with an inconclusive call do not appear. The source holds several records for some structures; these can differ, active in one and inactive in another. The source made the active and inactive calls. Rule for the calls, unless noted: active = hit-call score of the fitted dose curve at least 0.9, where 1 is the maximum; inactive = score below 0.9.

Sequence of human RAR-related Orphan Receptor gamma (RORg), RORC (gene 6097) (P51449 whole entry, looked up, the tested form may be a part): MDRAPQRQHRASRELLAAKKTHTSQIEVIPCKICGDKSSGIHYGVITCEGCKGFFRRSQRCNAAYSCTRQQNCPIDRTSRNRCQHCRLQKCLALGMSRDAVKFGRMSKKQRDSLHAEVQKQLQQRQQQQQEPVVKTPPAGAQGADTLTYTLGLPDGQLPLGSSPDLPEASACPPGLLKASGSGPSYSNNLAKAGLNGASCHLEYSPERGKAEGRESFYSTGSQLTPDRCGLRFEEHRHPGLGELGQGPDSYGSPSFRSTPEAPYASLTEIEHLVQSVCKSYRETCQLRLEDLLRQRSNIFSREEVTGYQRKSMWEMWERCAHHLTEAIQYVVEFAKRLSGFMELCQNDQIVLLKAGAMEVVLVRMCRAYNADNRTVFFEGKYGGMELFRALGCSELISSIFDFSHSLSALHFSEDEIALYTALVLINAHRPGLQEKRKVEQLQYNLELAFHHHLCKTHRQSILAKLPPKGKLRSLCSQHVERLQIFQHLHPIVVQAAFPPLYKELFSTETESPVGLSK
Sequence of human Vitamin D Receptor (VDR), VDR (gene 7421) (P11473 whole entry, looked up, the tested form may be a part): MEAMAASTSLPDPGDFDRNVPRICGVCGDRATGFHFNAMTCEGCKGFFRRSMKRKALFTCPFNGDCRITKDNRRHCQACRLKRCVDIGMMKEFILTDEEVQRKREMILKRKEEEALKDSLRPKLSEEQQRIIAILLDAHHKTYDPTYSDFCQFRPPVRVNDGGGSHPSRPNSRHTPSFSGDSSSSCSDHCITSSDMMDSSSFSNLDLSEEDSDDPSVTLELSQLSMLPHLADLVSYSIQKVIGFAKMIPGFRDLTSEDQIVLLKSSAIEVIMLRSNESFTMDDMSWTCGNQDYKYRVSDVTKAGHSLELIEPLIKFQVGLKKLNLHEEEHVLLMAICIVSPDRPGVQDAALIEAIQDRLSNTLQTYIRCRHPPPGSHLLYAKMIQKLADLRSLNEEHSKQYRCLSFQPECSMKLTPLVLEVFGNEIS
Sequence of Retinoic acid receptor RXR-alpha (Homo sapiens) (P19793 whole entry, looked up, the tested form may be a part): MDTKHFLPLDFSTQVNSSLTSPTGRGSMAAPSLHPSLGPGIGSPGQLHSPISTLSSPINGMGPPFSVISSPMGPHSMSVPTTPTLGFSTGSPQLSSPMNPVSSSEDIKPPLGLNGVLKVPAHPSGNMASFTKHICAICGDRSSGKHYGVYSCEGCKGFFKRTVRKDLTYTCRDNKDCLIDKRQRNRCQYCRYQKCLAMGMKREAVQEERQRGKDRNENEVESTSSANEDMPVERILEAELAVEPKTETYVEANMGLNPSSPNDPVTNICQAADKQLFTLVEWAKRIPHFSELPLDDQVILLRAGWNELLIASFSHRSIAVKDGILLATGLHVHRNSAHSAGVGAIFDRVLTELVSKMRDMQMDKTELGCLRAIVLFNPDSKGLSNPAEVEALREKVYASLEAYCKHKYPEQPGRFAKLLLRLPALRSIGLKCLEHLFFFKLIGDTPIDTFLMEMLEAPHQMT
Sequence of E-selectin (Homo sapiens) (P16581 whole entry, looked up): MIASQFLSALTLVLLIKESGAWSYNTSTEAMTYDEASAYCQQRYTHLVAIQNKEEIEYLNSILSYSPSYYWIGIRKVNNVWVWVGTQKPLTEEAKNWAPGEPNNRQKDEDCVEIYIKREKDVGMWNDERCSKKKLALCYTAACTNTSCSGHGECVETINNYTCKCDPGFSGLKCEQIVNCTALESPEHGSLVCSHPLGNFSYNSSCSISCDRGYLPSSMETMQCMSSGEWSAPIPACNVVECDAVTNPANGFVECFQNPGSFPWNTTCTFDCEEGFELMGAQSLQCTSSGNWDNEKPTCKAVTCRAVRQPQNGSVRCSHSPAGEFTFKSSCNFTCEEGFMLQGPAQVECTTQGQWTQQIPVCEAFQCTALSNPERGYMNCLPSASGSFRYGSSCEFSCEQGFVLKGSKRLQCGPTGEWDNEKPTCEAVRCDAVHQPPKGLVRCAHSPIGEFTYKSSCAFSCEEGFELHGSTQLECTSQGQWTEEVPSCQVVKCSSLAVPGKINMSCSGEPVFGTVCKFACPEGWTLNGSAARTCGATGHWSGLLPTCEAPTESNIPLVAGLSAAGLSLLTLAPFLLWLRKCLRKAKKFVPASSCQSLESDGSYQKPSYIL
Sequence of human Retinoid X Receptor beta (RXRb), RXRB (gene 6257) (P28702 whole entry, looked up, the tested form may be a part): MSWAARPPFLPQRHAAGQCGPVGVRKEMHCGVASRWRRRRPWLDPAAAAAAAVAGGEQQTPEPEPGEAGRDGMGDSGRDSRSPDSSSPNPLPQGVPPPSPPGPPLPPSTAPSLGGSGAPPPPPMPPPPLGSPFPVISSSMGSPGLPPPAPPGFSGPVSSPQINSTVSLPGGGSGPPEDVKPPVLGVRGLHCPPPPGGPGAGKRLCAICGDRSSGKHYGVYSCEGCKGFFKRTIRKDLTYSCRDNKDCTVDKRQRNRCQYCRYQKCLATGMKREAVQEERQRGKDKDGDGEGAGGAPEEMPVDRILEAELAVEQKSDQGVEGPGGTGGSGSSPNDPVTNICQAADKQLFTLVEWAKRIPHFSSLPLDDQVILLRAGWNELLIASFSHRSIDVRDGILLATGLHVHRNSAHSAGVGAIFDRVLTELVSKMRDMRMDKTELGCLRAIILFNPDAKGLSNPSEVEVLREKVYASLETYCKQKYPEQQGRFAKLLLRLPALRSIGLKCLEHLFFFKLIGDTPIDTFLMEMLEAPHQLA
Sequence of human RAR-related Orphan Receptor beta (RORb), RORB (gene 6096) (Q92753 whole entry, looked up, the tested form may be a part): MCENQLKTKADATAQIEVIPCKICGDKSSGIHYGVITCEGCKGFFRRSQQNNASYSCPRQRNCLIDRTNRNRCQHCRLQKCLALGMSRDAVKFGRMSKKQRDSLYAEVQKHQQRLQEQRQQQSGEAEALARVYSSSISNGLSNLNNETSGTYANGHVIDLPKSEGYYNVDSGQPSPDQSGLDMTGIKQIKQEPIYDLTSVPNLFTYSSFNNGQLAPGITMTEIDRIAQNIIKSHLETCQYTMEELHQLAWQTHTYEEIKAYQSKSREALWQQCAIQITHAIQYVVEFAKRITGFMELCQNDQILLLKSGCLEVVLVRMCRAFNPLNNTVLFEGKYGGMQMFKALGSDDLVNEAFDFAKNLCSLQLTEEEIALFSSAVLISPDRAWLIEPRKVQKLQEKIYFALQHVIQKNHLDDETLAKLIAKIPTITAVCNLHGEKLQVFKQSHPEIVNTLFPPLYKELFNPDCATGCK
Sequence of human Thyroid Receptor alpha (THRa1), THRA (gene 7067) (P10827 whole entry, looked up, the tested form may be a part): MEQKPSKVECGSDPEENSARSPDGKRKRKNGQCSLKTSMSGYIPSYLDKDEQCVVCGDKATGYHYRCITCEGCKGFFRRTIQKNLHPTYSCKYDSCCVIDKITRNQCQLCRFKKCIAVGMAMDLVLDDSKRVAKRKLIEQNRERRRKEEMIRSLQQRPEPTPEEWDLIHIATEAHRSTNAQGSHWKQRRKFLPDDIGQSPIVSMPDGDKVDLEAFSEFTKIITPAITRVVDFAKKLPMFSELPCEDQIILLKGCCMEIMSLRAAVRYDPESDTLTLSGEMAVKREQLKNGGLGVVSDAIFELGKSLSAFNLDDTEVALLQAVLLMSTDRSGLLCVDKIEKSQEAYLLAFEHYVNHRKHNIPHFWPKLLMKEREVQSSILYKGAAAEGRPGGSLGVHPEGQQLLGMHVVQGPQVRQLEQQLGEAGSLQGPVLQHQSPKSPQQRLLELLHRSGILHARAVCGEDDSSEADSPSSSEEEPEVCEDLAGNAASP

Regarding `O=C(O)C(F)(F)C(F)(F)C(F)(F)C(F)(F)C(F)(F)C(F)(F)C(F)(F)C(F)(F)C(F)(F)C(F)(F)C(F)(F)C(F)(F)F`, the call in [1], in [2], in [3], in experiment [4], in [5] and in experiment [6] was inactive. For the same molecule, the result in experiment [7], in experiment [8], in experiment [9], in [10], in experiment [12] and in experiment [13] was inactive. Further, the result in experiment [14], in experiment [15], in experiment [16] and in [18] was inactive. The AC50 was 23.6 µM (active) and 8.82 µM (active) in [11]; 21.7 µM (active) and 18 µM (active) in experiment [17]; 0.928 µM (active) in experiment [18].

Regarding `FC(F)(F)C(F)(F)C(F)(F)C(F)(F)C(F)(F)CCI`, the result in experiment [1], in experiment [2], in experiment [3], in experiment [5], in [6] and in [7] was inactive. For the same molecule, the result in experiment [8], in [9], in experiment [10], in experiment [12], in [13] and in [14] was inactive. For the same molecule, the result in experiment [16], in experiment [17] and in experiment [18] was inactive. The AC50 in experiment [4] was 35.9 µM (active); in [15], 30 µM (active) and 19.5 µM (active).

As to `Cc1cc(C)cc(O)c1`, the outcome in [1], in experiment [3], in experiment [4] and in experiment [5] was inactive.

For the molecule `CC(=O)Nc1ccc(N=Nc2cc(C)ccc2O)cc1`, the molecule was called inactive in [1], in experiment [2], in experiment [4], in [7], in experiment [8] and in experiment [9]. Besides, the outcome in [12], in experiment [13], in experiment [14] and in experiment [17] was inactive. Further, the AC50 in experiment [5] was 47.6 µM (active); in experiment [6], 0.463 µM (active); in experiment [10], 14.5 µM (active); in experiment [15], 24.7 µM (active); in [19], 39.6 µM (active); in experiment [16] it was 15.2 µM (active). The AC50 in experiment [18] was 7.5 µM (active).

Regarding `CC/C=C\CCOC(=O)c1ccccc1`, the result in experiment [1], in [3] and in [4] was inactive.

For `O=C(O)C(F)(F)C(F)(F)C(F)(F)F`, the outcome in experiment [1], in [2], in [3], in experiment [5], in experiment [6] and in [7] was inactive. Further, the result in experiment [8], in experiment [9], in [10], in [11], in experiment [12] and in experiment [13] was inactive. For the same molecule, the result in experiment [14], in experiment [15], in experiment [16], in experiment [17] and in experiment [18] was inactive.

Turning to `FC(F)(F)C(F)(F)C(F)(F)C(F)(F)C(F)(F)C(F)(F)CC1CO1` (configuration not stated), the molecule was classed as inactive in experiment [1], in experiment [2], in experiment [3], in [5], in [6] and in [7]. The outcome in experiment [8], in [9], in experiment [10], in experiment [12], in experiment [14] and in experiment [15] was inactive. Besides, the outcome in [16], in experiment [17], in experiment [20] and in experiment [18] was inactive.

Take `CCCCCCCCCCCCCCCC[N+](C)(C)Cc1ccccc1`: the outcome in [1], in experiment [2], in [3], in experiment [4], in experiment [5] and in [13] was inactive. Also, the outcome in experiment [14] was inactive. Moreover, the AC50 in experiment [6] was 7.67 µM (active); in experiment [7] it was 8.81 µM (active); in experiment [8] it was 5 µM (active); in experiment [9], 1.37 µM (active); in experiment [10], 0.977 µM (active); in experiment [12], 4.12 µM (active). The AC50 is 9.34 µM (active) in experiment [15]; 2.96 µM (active) in experiment [19]; 4.62 µM (active) in experiment [16]; 5.09 µM (active) in experiment [17]; 5.04 µM (active) in experiment [20]; 5.17 µM (active) in experiment [18].

Usually AC50 stands for the concentration giving half of the maximal activity seen.
